From PubChem BioAssay
Shown are actives, neighbours in structure and some others; about 0.56% of the full set was active somewhere.
EPAC1 antagonist: antagonists of human EPAC1; Potency, µM (top dose mostly 115 µM), most hits filed as inhibitors; EPAC1 GEF assay, Rap1b-BODIPY-GDP exchange fluorescence; O95398; hit rate 0.14% among 360,000; also: nearly all actives have a fitted effect of over 50% in size
USP1-UAF1 inh: inhibitors of human USP1/UAF1 deubiquitinase | AID 743255 | O94782 | recombinant USP1/UAF1, Ub-Rhodamine cleavage fluorescence | hit rate 0.23% among 390,000 | Potency, µM (titrated, usually from 57.1 µM), usual class: inhibitors; also: nearly all actives have a fitted effect of over 60% in size
Target sequence (O94782 whole entry, looked up): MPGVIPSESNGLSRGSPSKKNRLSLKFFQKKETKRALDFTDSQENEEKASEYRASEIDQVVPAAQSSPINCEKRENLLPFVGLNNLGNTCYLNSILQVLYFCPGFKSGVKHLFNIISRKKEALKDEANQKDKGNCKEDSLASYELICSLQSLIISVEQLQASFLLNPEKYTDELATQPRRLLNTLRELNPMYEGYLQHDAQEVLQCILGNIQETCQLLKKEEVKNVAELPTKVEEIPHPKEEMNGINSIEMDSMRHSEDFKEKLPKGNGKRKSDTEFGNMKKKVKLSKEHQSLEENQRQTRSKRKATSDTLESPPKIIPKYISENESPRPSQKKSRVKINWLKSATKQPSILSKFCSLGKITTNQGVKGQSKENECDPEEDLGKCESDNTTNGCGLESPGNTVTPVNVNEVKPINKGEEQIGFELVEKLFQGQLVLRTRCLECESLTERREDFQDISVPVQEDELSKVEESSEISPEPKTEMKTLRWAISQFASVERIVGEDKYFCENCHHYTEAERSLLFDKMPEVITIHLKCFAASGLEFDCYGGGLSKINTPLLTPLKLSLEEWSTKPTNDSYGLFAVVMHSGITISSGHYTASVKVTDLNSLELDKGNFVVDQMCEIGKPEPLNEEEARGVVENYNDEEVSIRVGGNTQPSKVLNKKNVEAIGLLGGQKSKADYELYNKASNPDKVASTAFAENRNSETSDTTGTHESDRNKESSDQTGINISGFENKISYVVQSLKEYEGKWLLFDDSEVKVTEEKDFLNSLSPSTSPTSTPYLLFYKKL
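USP1/UAF1 complex at 1 nM was preincubated with compound for 15 min at room temperature, then Ub-Rho substrate (150nM final) was added. Fluorescence (480/540 nm) was read kinetically, 6 reads every 60 seconds.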
EPAC2 agonist: EPAC2 (human) agonism; Q8WZA2; hit rate 0.079% among 360,000; EPAC2 activation, biochemical qHTS; response scale: 100% = 6.5 mM cAMP response; AID 720711; Potency, µM (titrated, usually from 154 µM), usual class: activators; also: nearly all actives have a fitted effect of over 50% in size
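Guanine nucleotide exchange by EPAC2 is measured as reduced fluorescence of BODIPY-GDP once it is released from 250 nM Rap1B. Plates are read kinetically for 30 min at room temperature; results are scaled to 6.5 mM cAMP.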
EPAC2 antag: antagonists of human EPAC2 | Q8WZA2 | Potency, µM (top dose mostly 114 µM), hits mostly inhibitors | EPAC2 GEF exchange of Rap1B-BODIPY-GDP, fluorescence | hit rate 0.18% among 360,000; also: nearly all actives have a fitted effect of over 45% in size
LDHA inh: blocks human lactate dehydrogenase A. P00338. activity change, % (values are at about 110 or 230 µM). hit rate 0.15% among 480,000. AID 1347041. purified LDHA, NADH/diaphorase-resazurin fluorescence; stronger effect = lower value; in the data active = activity change below about -30%; inconclusive = mostly about -25% to -30%
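Resorufin fluorescence (ex540/em590), read at 0 and 20 min after diaphorase/resazurin addition, reports the NADH left after a 5 min room-temperature reaction of 2 nM human LDH5 with 0.06 mM NADH and 0.2 mM pyruvate.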
EPAC1 agonist: activates human EPAC1 exchange factor | O95398 | EPAC1 agonist qHTS, biochemical assay; response scale: 100% = response to 6.5 mM cAMP | Potency, µM (titrated, usually from 154 µM), most hits filed as activators | hit rate 0.073% among 360,000; also: nearly all actives have a fitted effect of over 60% in size
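Fluorescent GDP-exchange assay: 100 nM EPAC1 with 250 nM Rap1B preloaded with BODIPY-GDP and 50 uM GDP; compounds tested as concentration series, 5 min at room temperature, then read every 5 min for 30 min (ex 480/em 540 nm); normalized to 6.5 mM cAMP.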
Hits are given with their value; - = inactive; ? = inconclusive; . = not tested or not shown. Unless noted, calls follow the shape of the dose curve; as a rule, active = well fitted curve in the direction sought with a large enough effect; inconclusive = small, poorly fitted or top-dose-only effect, or another doubt; inactive = no such curve, though single readings can be large; an effect the other way counts as inactive or inconclusive.

SMILES	EPAC1 antagonist	USP1-UAF1 inh	EPAC2 agonist	EPAC2 antag	LDHA inh	EPAC1 agonist
Cc1cc(C(C#N)c2ccc(Cl)cc2)c(Cl)cc1NC(=O)c1cc(I)cc(I)c1O (stereo unspecified)	?	?	-	50µM	-	-
CCn1cc(C(=O)NC2CCC(C)CC2)c2ccccc21 (stereo unspecified)	.	.	.	.	-	.
CCN1/C(=C\C=C\C2=[N+](CC)c3ccccc3C2(C)C)C(C)(C)c2ccccc21	-	14µM	50µM	-	-	79µM
O=P(Nc1cccc(F)c1)(Oc1ccccc1F)Oc1ccccc1F	?	-	-	35µM	-	-
O=C1NC(=O)C(=Cc2ccc(Oc3ccc([N+](=O)[O-])cc3)cc2)C(=O)N1	-	-	-	-	-33	-
O=C(NC(O)C(Cl)(Cl)Cl)c1ccco1 (stereo unspecified)	.	.	.	.	-	.
Cc1cc(C)cc(N2C(=O)/C(=C\c3ccc(N4CCN(C)CC4)o3)C(=O)NC2=S)c1	-	32µM	-	-	-	?
O=C1NC(=O)C(=Cc2ccccc2OCCOc2ccc([N+](=O)[O-])cc2)C(=O)N1	-	-	-	-	-81	-
CN1C(=O)C(=Cc2ccccc2OCCOc2ccc([N+](=O)[O-])cc2)C(=O)N(C)C1=O	-	?	-	-	-	-
O=C1NC(=O)N(c2ccccc2F)C(=O)/C1=C/c1ccc(Sc2nc3ccccc3[nH]2)o1	25µM	-	-	-	-	-
NC(N)=NC(N)=NCc1cccnc1	.	.	.	.	-	.
CCC[N+]12CCC(CC1)C(=C(c1ccccc1)c1ccccc1)C2	-	-	-	-	-	-
O=C1NC(=O)N(Cc2ccc(F)cc2)C(=O)/C1=C\c1ccc([N+](=O)[O-])s1	20µM	28µM	-	-	-	-
COC(=O)C1=Nc2ccccc2/C1=C\c1c(O)n(-c2ccc(OC)cc2)c(=O)[nH]c1=O	-	-	-	-	-43	-
O=C(CN1CCCCC1)c1ccc(-c2ccccc2)cc1	.	.	.	.	-	.
CC(C)C[C@H]1C(=O)N2CCCC2[C@]2(O)O[C@](NC(=O)[C@@H]3C=C4c5cccc6[nH]cc(c56)CC4N(C)C3)(C(C)C)C(=O)N12 (stereo partly specified)	-	13µM	-	-	-	-
Cc1ccc(-n2nnnc2C2(N)CCCCC2)cc1	.	.	.	.	-	.
C=C1C(O)(c2ccccc2)C2CC[N+]1(C)CC2 (stereo unspecified)	-	-	-	-	-38	-
Cc1ccc(/C=C2\C(=O)NC(=S)N(c3ccc(F)cc3)C2=O)o1	-	?	-	-	-	-
O=C1NC(=O)N(c2cccc(Cl)c2)C(=O)/C1=C\c1ccc(Sc2nc3ccccc3[nH]2)o1	45µM	-	-	-	-	-
COC1C(C)OC(OC2CC(C)(O)Cc3cc4c(c(O)c32)C(=O)c2c(O)cc3c(c2C4=O)OC2OC3(C)C(O)C(N(C)C)C2O)C(OC)C1(C)OC (stereo unspecified)	-	?	-	-	-	100µM
O=c1nc(/C=C/c2ccc(Cl)cc2Cl)cc(C(F)(F)F)[nH]1	?	?	-	56µM	-	-
CCOP(=S)(OCC)Oc1cc(C)oc(=O)c1	-	-	-	-	-	-
CC(C)[C@H]1C(=O)N2CCC[C@H]2[C@]2(O)O[C@](NC(=O)[C@@H]3C=C4c5cccc6[nH]cc(c56)C[C@H]4N(C)C3)(C(C)C)C(=O)N12	?	22µM	-	-	-	-
CC(C)[C@@]1(NC(=O)[C@@H]2C[C@@H]3c4cccc5[nH]cc(c45)C[C@H]3N(C)C2)O[C@@]2(O)[C@@H]3CCCN3C(=O)[C@H](Cc3ccccc3)N2C1=O	-	-	-	-	-	-
SMILES	EPAC1 antagonist	USP1-UAF1 inh	EPAC2 agonist	EPAC2 antag	LDHA inh	EPAC1 agonist
CCOC(=O)[C@]1(C#N)[C@@H]2C=CC(C(N)=O)=CN2[C@@H](C(N)=O)[C@@H]1c1ccc(F)cc1	-	?	-	-	-	-
CCn1nc(-c2cccs2)nc2c(=O)n(C)c(=O)nc1-2	?	0.22µM	-	?	-	-
COC(=O)[C@@]1(C#N)[C@@H]2C=CC(C(C)=O)=CN2[C@@H](C(N)=O)[C@@H]1c1ccc(F)cc1	-	28µM	?	-	-	-
O=C(CNC12CC3CC(CC(C3)C1)C2)c1ccc(Cl)cc1	.	.	.	.	-81	.
COc1ccc2c3c1OC1C(O)C=CC4C(C2)[N+](C)(C)CCC341 (stereo unspecified)	-	-	-	-	-72	-
CCCC[N+]12CCC(CC1)C(=C(c1ccccc1)c1ccccc1)C2	-	-	-	-	-106	-
Oc1c(Cl)c(Cl)c(Cl)c(Cl)c1Cl	-	-	-	10µM	-	-
O=C(O)c1cc[c]([Hg][Cl])cc1	-	-	-	-	-61	-
COc1ccc2c3c([nH]c2c1)C(C)=NCC3	-	-	-	-	-	-
CCN(CC)C(=O)c1ccc(NC(=S)NCCOC)cc1	.	.	.	.	-	.
CN1C(=O)/C(=C/c2cccn2-c2ccc3ccccc3c2)C(=O)NC1=S	32µM	-	-	-	-	-
COc1ccc(-n2c(O)c(/C=C/C=Nc3ccccc3)c(=O)[nH]c2=O)cc1	-	32µM	?	-	-	100µM
Cc1cc(C(=O)C(Cl)(Cl)Cl)c(C)n1C	.	.	.	.	-	.
NCC(=O)c1ccc(Cl)c(Cl)c1	.	.	.	.	-31	.
O=[N+]([O-])c1cccc(NP(=O)(Oc2ccccc2)Oc2ccccc2)c1	-	-	-	25µM	-	-
CC1=NCCc2c1[nH]c1cc(O)ccc21	-	25µM	100µM	-	-	112µM
Fc1ccc(-c2ccc(CNC3CN4CCC3CC4)o2)cc1Cl (stereo unspecified)	.	.	.	.	-	.
COC(=O)C1=Nc2ccccc2/C1=C\c1c(O)n(-c2ccc(Br)cc2)c(=O)[nH]c1=O	-	-	-	-	-67	-
O=C1C=CC(=O)C2C1C1(Cl)C(Cl)=C(Cl)C2(Cl)C1(Cl)Cl (stereo unspecified)	-	-	-	56µM	-	-
C=C1N2CCC(CC2)C1(O)c1ccc(C)cc1 (stereo unspecified)	-	-	-	-	-	-
COc1cc(C=C2C(=O)NC(=O)NC2=O)ccc1OCc1ccc([N+](=O)[O-])cc1	-	-	-	-	-	-
CCOc1ccc(-n2c(-c3cccs3)nc3ccccc3c2=O)cc1	-	-	-	-	-	-
CCOP(=S)(OCC)Oc1cc(C)nc(C(C)C)n1	-	-	-	22µM	-	-
N#CC1=C(N)Oc2nc(SCc3ccccc3Cl)nc(N)c2C1c1ccccc1F (stereo unspecified)	.	.	.	.	-	.
CCn1nc(/C=C/c2ccccc2)nc2c(=O)n(C)c(=O)nc1-2	?	1.1µM	-	?	-	-
